Structures can show the parent of a compound that is named as a salt.
System: LOC_OS02G45750-cb003
Test: thermal shift delta Tm vs DMSO control; higher = stronger stabilization (binding)
Settings: 12.5 µM; protein concentration 2 µM
Procedure, shortened: (§1)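 Heating from 25°C to 95°C at 0.05°C/s, fluorescence was recorded for 19.5 μl wells of 2 μM E. coli-expressed, purified rice kinase domain in 100 mM potassium phosphate pH 7.5, 150 mM NaCl, 10% glycerol and 5 × SYPRO Orange with compound in DMSO. Boltzmann fits gave melting temperatures for this differential scanning fluorimetry assay. The shift reported is the mean of three replicates against the DMSO-only protein.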
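Further: purified Escherichia coli-expressed rice kinase domain construct.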

Row | Compound | thermal shift delta Tm [°C]
1 | CC(C)(C)c1cnc(CSc2cnc(NC(=O)C3CCNCC3)s2)o1 | 0.84
2 | CN(C)C/C=C/C(=O)Nc1cc2c(Nc3ccc(F)c(Cl)c3)ncnc2cc1O[C@H]1CCOC1 [Afatinib (BIBW2992) Dimaleate] | 1.42
3 | O=C1c2c(O)cc(O)cc2OC(c2ccc(O)c(O)c2)C1O (centres undefined) [Taxifolin (Dihydroquercetin)] | 0.74
4 | CCN(CC)CCNC(=O)c1c(C)[nH]c(/C=C2\C(=O)Nc3ccc(F)cc32)c1C [Sunitinib Malate] | 12.4
5 | COc1cc(Nc2ncc(F)c(Nc3ccc4c(n3)N(COP(=O)(O)O)C(=O)C(C)(C)O4)n2)cc(OC)c1OC [Fostamatinib (R788)] | 4.51
6 | CC(C)(C)c1nc(-c2ccc(NC(=O)Nc3cccc(C(F)(F)F)c3)c3ccccc23)c2c(N)nccn12 [kira6] | 2.31
7 | CNC(=O)c1cc(Oc2ccc(NC(=O)Nc3ccc(Cl)c(C(F)(F)F)c3)cc2)ccn1 [Sorafenib Tosylate] | 2.62
8 | CC(=O)Nc1nc(C)c(-c2ccc(Cl)c(S(=O)(=O)NCCO)c2)s1 | 1.06
9 | CCc1nc(-c2cccc(C)c2)c(-c2ccnc(NC(=O)c3ccccc3)c2)s1 | 0.74
10 | C[C@@]1(C(=O)Nc2ccc(F)nc2)CCCN1c1nc(Nc2cc(C3CC3)n[nH]2)c2cccn2n1 | -1.4
11 | COc1ccc(Cl)cc1NC(=O)Nc1cc(C)nc2ccccc12 | 0.37
12 | C=CC(=O)Nc1cccc(Nc2nc(Nc3ccc(OCCOC)cc3)ncc2F)c1 | 0
13 | CC(C)c1c2cc(-c3ccnc(NC4CCC(NC5CCOCC5)CC4)n3)ccc2nn1C (centres undefined) | 1.08
14 | C[C@H]1CNC(=O)c2cnn3ccc(nc23)N[C@H](C)c2cc(F)ccc2O1 | 3.54
15 | Cn1cc(-c2ccc3c(c2)CCN3C(=O)Cc2cccc(C(F)(F)F)c2)c2c(N)ncnc21 | 4.4
16 | Cn1c(=O)c(F)c(Nc2ccc(I)cc2F)c2c(=O)n(C[C@@H](O)CO)cnc21 | 1.03
17 | CNC(=O)c1cccc(-c2ccc3c(N4CCOC[C@@H]4C)nc(N4CCOC[C@@H]4C)nc3n2)c1 [Vistusertib (AZD2014)] | 0.21
18 | Cc1nc(Nc2cnn(C3CCNCC3)c2)nc2c1N(C)C(=O)c1cc3ccccc3cc1N2C | 2.86
19 | COc1cc2/c(=N/c3ccc(Br)cc3F)nc[nH]c2cc1OCC1CCN(C)CC1 [Vandetanib (ZD6474)] | 3.64

Row | Compound | thermal shift delta Tm [°C]
20 | CCn1c(C(=O)N(C2CC2)C2CC2)cc2c3c(ncn3C)c(Nc3cc(C)n(C)n3)nc21 | 1.23
21 | OCCn1cc(-c2cnc3nnn(Cc4ccc5ncccc5c4)c3n2)cn1 | 0.63
22 | N#CC[C@H](C1CCCC1)n1cc(-c2ncnc3[nH]ccc23)cn1 | 0.42
23 | CCn1nc(C2CCN(C(=O)CCO)CC2)nc1-c1cnc(N)c(-c2nnc(C(C)(C)C)o2)n1 | 3.05
24 | CC(C)(C)c1cc(NC(=O)Nc2ccc(Oc3ccnc4[nH]c(=O)cnc34)cc2F)n(-c2ccccc2)n1 | 8.1
25 | CO[C@H]1CC[C@H](N2C(=O)CNc3ncc(-c4ccc(C(C)(C)O)nc4)nc32)CC1 | 0.31
26 | CC[C@@H]1C(=O)N(C)c2cnc(Nc3ccc(C(=O)N[C@H]4CC[C@H](N5CCN(CC6CC6)CC5)CC4)cc3OC)nc2N1C(C)C [Volasertib (BI 6727)] | 1.95
27 | COc1ccc2c(c1)[C@]1(C[C@H]1c1ccc3c(/C=C/c4ccc(CN5C[C@@H](C)O[C@@H](C)C5)cc4)n[nH]c3c1)C(=O)N2 | 9.37
28 | O=C(Nc1nc2cccc(-c3ccc(CN4CCS(=O)(=O)CC4)cc3)n2n1)C1CC1 [Filgotinib (GLPG0634)] | 1.04
29 | CCn1c(-c2nonc2N)nc2c(C#CC(C)(C)O)ncc(OC[C@H]3CCCNC3)c21 | 0.16
30 | Cc1cnc(Nc2ccc(OCCN3CCCC3)cc2)nc1Nc1cccc(S(=O)(=O)NC(C)(C)C)c1 | 2.37
31 | Cc1cc(Nc2cc(N3CCN(C)CC3)nc(/C=C/c3ccccc3)n2)n[nH]1 [ENMD-2076 L-(+)-Tartaric acid] | 4.88
32 | CC#CC(=O)N1CC[C@@H](n2c(=O)n(-c3ccc(Oc4ccccc4)cc3)c3c(N)ncnc32)C1 [ONO-4059 (GS-4059) hydrochloride] | 0.78
33 | CCN1CCN(Cc2ccc(Nc3ncc(F)c(-c4cc(F)c5nc(C)n(C(C)C)c5c4)n3)nc2)CC1 | 3.28
34 | CN(C)C[C@@H]1CCn2cc(c3ccccc32)C2=C(C(=O)NC2=O)c2cn(c3ccccc23)CCO1 | -0.25
35 | CN1CCN(Cc2ccc(NC(=O)Nc3ccc(Oc4ccnc(N)n4)cc3)cc2C(F)(F)F)CC1 | 5.22
36 | O=C(NOCCO)c1ccc2cncn2c1Nc1ccc(I)cc1F | 0.53
37 | CCCCCCCCCCCCc1ccc(S(=O)(=O)Nc2nncs2)cc1 | -1.65

System: LOC_OS02G54510-cb004
Test: as above
Settings: 12.5 µM; protein concentration 2 µM
Procedure, shortened: as §1

Row | Compound | thermal shift delta Tm [°C]
38 | CC(C)(C)c1cnc(CSc2cnc(NC(=O)C3CCNCC3)s2)o1 | 0.08
39 | CN(C)C/C=C/C(=O)Nc1cc2c(Nc3ccc(F)c(Cl)c3)ncnc2cc1O[C@H]1CCOC1 [Afatinib (BIBW2992) Dimaleate] | 0.08
40 | O=C1c2c(O)cc(O)cc2OC(c2ccc(O)c(O)c2)C1O (centres undefined) [Taxifolin (Dihydroquercetin)] | -0.16
41 | CCN(CC)CCNC(=O)c1c(C)[nH]c(/C=C2\C(=O)Nc3ccc(F)cc32)c1C [Sunitinib Malate] | 0.41
42 | COc1cc(Nc2ncc(F)c(Nc3ccc4c(n3)N(COP(=O)(O)O)C(=O)C(C)(C)O4)n2)cc(OC)c1OC [Fostamatinib (R788)] | 2.89
43 | CC(C)(C)c1nc(-c2ccc(NC(=O)Nc3cccc(C(F)(F)F)c3)c3ccccc23)c2c(N)nccn12 [kira6] | 9.87
44 | CNC(=O)c1cc(Oc2ccc(NC(=O)Nc3ccc(Cl)c(C(F)(F)F)c3)cc2)ccn1 [Sorafenib Tosylate] | 1.95
45 | CC(=O)Nc1nc(C)c(-c2ccc(Cl)c(S(=O)(=O)NCCO)c2)s1 | 0.31
46 | CCc1nc(-c2cccc(C)c2)c(-c2ccnc(NC(=O)c3ccccc3)c2)s1 | -0.41
47 | C[C@@]1(C(=O)Nc2ccc(F)nc2)CCCN1c1nc(Nc2cc(C3CC3)n[nH]2)c2cccn2n1 | 2.49
48 | COc1ccc(Cl)cc1NC(=O)Nc1cc(C)nc2ccccc12 | 0.12
49 | C=CC(=O)Nc1cccc(Nc2nc(Nc3ccc(OCCOC)cc3)ncc2F)c1 | 1.8
50 | CC(C)c1c2cc(-c3ccnc(NC4CCC(NC5CCOCC5)CC4)n3)ccc2nn1C (centres undefined) | 0.06
51 | C[C@H]1CNC(=O)c2cnn3ccc(nc23)N[C@H](C)c2cc(F)ccc2O1 | 6.11
52 | Cn1cc(-c2ccc3c(c2)CCN3C(=O)Cc2cccc(C(F)(F)F)c2)c2c(N)ncnc21 | 2.71
53 | Cn1c(=O)c(F)c(Nc2ccc(I)cc2F)c2c(=O)n(C[C@@H](O)CO)cnc21 | 0.28
54 | CNC(=O)c1cccc(-c2ccc3c(N4CCOC[C@@H]4C)nc(N4CCOC[C@@H]4C)nc3n2)c1 [Vistusertib (AZD2014)] | 0.04
55 | Cc1nc(Nc2cnn(C3CCNCC3)c2)nc2c1N(C)C(=O)c1cc3ccccc3cc1N2C | -0.12
56 | COc1cc2/c(=N/c3ccc(Br)cc3F)nc[nH]c2cc1OCC1CCN(C)CC1 [Vandetanib (ZD6474)] | 0.98

Row | Compound | thermal shift delta Tm [°C]
57 | CCn1c(C(=O)N(C2CC2)C2CC2)cc2c3c(ncn3C)c(Nc3cc(C)n(C)n3)nc21 | 0.33
58 | OCCn1cc(-c2cnc3nnn(Cc4ccc5ncccc5c4)c3n2)cn1 | 0.54
59 | N#CC[C@H](C1CCCC1)n1cc(-c2ncnc3[nH]ccc23)cn1 | 1.39
60 | CCn1nc(C2CCN(C(=O)CCO)CC2)nc1-c1cnc(N)c(-c2nnc(C(C)(C)C)o2)n1 | 0.25
61 | CC(C)(C)c1cc(NC(=O)Nc2ccc(Oc3ccnc4[nH]c(=O)cnc34)cc2F)n(-c2ccccc2)n1 | 3.28
62 | CO[C@H]1CC[C@H](N2C(=O)CNc3ncc(-c4ccc(C(C)(C)O)nc4)nc32)CC1 | -0.17
63 | CC[C@@H]1C(=O)N(C)c2cnc(Nc3ccc(C(=O)N[C@H]4CC[C@H](N5CCN(CC6CC6)CC5)CC4)cc3OC)nc2N1C(C)C [Volasertib (BI 6727)] | 0.58
64 | COc1ccc2c(c1)[C@]1(C[C@H]1c1ccc3c(/C=C/c4ccc(CN5C[C@@H](C)O[C@@H](C)C5)cc4)n[nH]c3c1)C(=O)N2 | -0.19
65 | O=C(Nc1nc2cccc(-c3ccc(CN4CCS(=O)(=O)CC4)cc3)n2n1)C1CC1 [Filgotinib (GLPG0634)] | 0.58
66 | CCn1c(-c2nonc2N)nc2c(C#CC(C)(C)O)ncc(OC[C@H]3CCCNC3)c21 | -0.17
67 | Cc1cnc(Nc2ccc(OCCN3CCCC3)cc2)nc1Nc1cccc(S(=O)(=O)NC(C)(C)C)c1 | 0.89
68 | Cc1cc(Nc2cc(N3CCN(C)CC3)nc(/C=C/c3ccccc3)n2)n[nH]1 [ENMD-2076 L-(+)-Tartaric acid] | 2.59
69 | CC#CC(=O)N1CC[C@@H](n2c(=O)n(-c3ccc(Oc4ccccc4)cc3)c3c(N)ncnc32)C1 [ONO-4059 (GS-4059) hydrochloride] | 0.65
70 | CCN1CCN(Cc2ccc(Nc3ncc(F)c(-c4cc(F)c5nc(C)n(C(C)C)c5c4)n3)nc2)CC1 | 0.25
71 | CN(C)C[C@@H]1CCn2cc(c3ccccc32)C2=C(C(=O)NC2=O)c2cn(c3ccccc23)CCO1 | 0.16
72 | CN1CCN(Cc2ccc(NC(=O)Nc3ccc(Oc4ccnc(N)n4)cc3)cc2C(F)(F)F)CC1 | 7.6
73 | O=C(NOCCO)c1ccc2cncn2c1Nc1ccc(I)cc1F | 0.01
74 | CCCCCCCCCCCCc1ccc(S(=O)(=O)Nc2nncs2)cc1 | -0.17

— the supplement of paper PMC9694430
